Shown are actives, neighbours in structure and some others; about 6.8% of the full set was active somewhere.
SW480 rereplic: A quantitative high throughput screen for small molecules that induce DNA re-replication in SW480 colon adenocarcinoma cells; 340,000 tested, 1.8% active; AID 624297, 2012; SW480 DNA re-replication, Hoechst DNA content imaging, 48 h; Potency, µM (doses to about 46.1 µM), for the others: at the top dose re-replication activation, hits mostly activators; also: % of control where 0% means no effect; nearly all actives have a fitted effect of over 55% in size
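Per well, 250 cells were exposed to pinned compound for 48 hr. Nuclear DNA was visualised with Hoechst (40 min, 37 C) and total object intensity recorded by fluorescence scanning.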
KB-V1 cytotox: qHTS assay for MDR1-selective chemotherapeutics: Primary screen using the drug-selected MDR subline cells KB-V1; KB-V1 MDR cells viability, CellTiter-Glo, 72 h; Potency, µM (top dose mostly 46.1 µM), hits mostly cytotoxic; 400,000 tested, 3.4% active; AID 1347076, 2019; also: % is scaled to controls: 0 for no effect and ±100 for the full control effect; nearly all actives have a fitted effect of over 60% in size
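Drug-selected KB-V1 cells, grown in DMEM lacking phenol red with 10% FBS, receive compound titrations; after three days at 37 degrees C, surviving cell ATP is quantified by CellTiter-Glo luminescence and responses normalized and curve-fitted.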
MCF10A rereplic: A quantitative high throughput screen for small molecules that induce DNA re-replication in MCF 10a normal breast cells; MCF 10A DNA re-replication, Hoechst nuclear intensity, 48 h; 350,000 tested, 2.9% active; AID 624296, 2012; Potency, µM (series often up to 46.1 µM), inactives show at the top dose activity, positive = re-replication, most hits filed as activators; also: % of control where 0% means no effect; nearly all actives have a fitted effect of over 50% in size
TSG101-PTAP inh: qHTS Assay for Iinhibitors of HIV-1 Budding by Blocking the Interaction of PTAP/TSG101; Fluorescence polarization, FITC-PTAP peptide / Tsg101 binding; 340,000 tested, under 10 active; Potency, µM (top dose mostly 115 µM), inactives show at the top dose activity change, negative = inhibition, usual class: inhibitors; AID 493005, 2010; active = well fitted inhibition curve with a large enough effect in the main read-out, with a control signal flat, not every such curve was filed as active; inconclusive = small, poorly fitted or top-dose-only effect, or effect the other way, or a change in a side signal; inactive = no such curve, though single readings can be large or run the other way; also: % of control where 0% means no effect
Target sequence (Q99816 whole entry, looked up): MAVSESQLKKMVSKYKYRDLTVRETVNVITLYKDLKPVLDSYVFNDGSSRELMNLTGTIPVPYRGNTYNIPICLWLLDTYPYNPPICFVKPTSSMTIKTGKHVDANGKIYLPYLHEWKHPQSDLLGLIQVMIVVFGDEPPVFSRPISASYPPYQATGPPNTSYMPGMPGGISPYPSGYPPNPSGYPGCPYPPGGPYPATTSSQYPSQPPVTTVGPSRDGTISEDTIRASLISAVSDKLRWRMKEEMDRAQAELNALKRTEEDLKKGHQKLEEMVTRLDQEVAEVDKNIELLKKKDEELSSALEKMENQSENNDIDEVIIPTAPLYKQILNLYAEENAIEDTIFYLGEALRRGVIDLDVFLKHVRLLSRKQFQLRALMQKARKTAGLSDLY
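Steps: Tsg101 binding domain dispensed (10 uM final), compounds pinned in DMSO, FITC-labeled PTAP-motif peptide added (50 nM final); after 20 min binding at room temperature, polarization measured.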
KB-3-1 tox: qHTS assay for MDR1-selective chemotherapeutics: Primary screen using the parental adenocarcinoma cell KB-3-1 | KB-3-1 viability, CellTiter-Glo ATP luminescence, 72 h | Potency, µM (titrated, usually from 46.1 µM), actives largely listed as cytotoxic | 400,000 tested, 1.4% active; also: % is scaled to controls: 0 for no effect and ±100 for the full control effect; nearly all actives have a fitted effect of over 60% in size
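Parental KB-3-1 viability, qHTS format: 72 h compound exposure, 37 °C; CellTiter-Glo; media-only wells and DMSO plates as controls; concentration-effect fits on corrected data.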
PINK1 modulator: A Quantitative High throughput Screen to Identify Chemical Modulators of PINK1 Expression. Potency, µM (top dose mostly 76.6 µM), inactives show at the highest dose activation (PINK1 increase), most hits filed as activators. PINK1 immunofluorescence, high-content cytometry, 24 h. 410,000 tested, 0.2% active; active = well fitted activation curve with a large enough effect; inconclusive = small, poorly fitted or top-dose-only effect; cell line not stated here; also: % of control where 0% means no effect; nearly all actives have a fitted effect of over 65% in size
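Fluorescence from anti-PINK1 antibody, together with nuclear and cell stains, was scanned on a laser-scanning cytometer. Before staining, stable-line cells were incubated 24 hours with compounds at 5 concentrations; primary antibody 12 h at 10 degrees C.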
An asterisk follows results filed as active; [ ] = remark or other dose. Unless noted, calls follow the shape of the dose curve; as a rule, active = well fitted curve in the direction sought with a large enough effect; inconclusive = small, poorly fitted or top-dose-only effect, or another doubt; inactive = no such curve, though single readings can be large; an effect the other way counts as inactive or inconclusive. Potency is read from the fitted curve at half-maximal effect.

What do the screens show for `O=[N+]([O-])c1cc(-c2ncccn2)c([N+](=O)[O-])s1`?
SW480 rereplic: 21µM*; KB-V1 cytotox: inconclusive; MCF10A rereplic: 7.3µM*; TSG101-PTAP inh: -1%; KB-3-1 tox: 16µM*; PINK1 modulator: 0%

How did COc1cc2c3c(cccc3c1)C(=O)N(CCN1CCCC1)C2=O do in these assays?
KB-V1 cytotox: 10µM*; KB-3-1 tox: inconclusive; PINK1 modulator: -1%

How did CCc1nnc2c(N3CCN(c4cccc(C(F)(F)F)c4)CC3)nc3ccccc3n12 do in these assays?
KB-V1 cytotox: inconclusive; KB-3-1 tox: inactive; PINK1 modulator: 1%

What do the screens show for `COc1cc(/C=C(\C#N)c2nc3ccccc3[nH]2)cc(Br)c1OCc1ccccc1`?
SW480 rereplic: 18µM*; KB-V1 cytotox: inactive; MCF10A rereplic: 18µM*; TSG101-PTAP inh: 1%; KB-3-1 tox: inactive; PINK1 modulator: inconclusive

How did COc1ccc(-c2cc(-c3ccc(OC)cc3)c(C#N)c(SC)n2)cc1 do in these assays?
SW480 rereplic: 23%; KB-V1 cytotox: inactive; MCF10A rereplic: 21µM*; TSG101-PTAP inh: 33%; KB-3-1 tox: inactive; PINK1 modulator: 9%

What do the screens show for `CCC1=Nc2cc(C(=O)NCc3ccc(C)cc3)ccc2Sc2ccc(C)cc21`?
PINK1 modulator: 1%

Results for COc1ccc(CC(=O)c2cc(OC)c(OC)cc2CC(=O)O)cc1OC ?
SW480 rereplic: -12%; KB-V1 cytotox: inactive; MCF10A rereplic: -14%; TSG101-PTAP inh: -5%; KB-3-1 tox: inactive; PINK1 modulator: 0%

Results for CCOc1ccc(CCNC(=O)Cn2nnc(-c3ccccc3)n2)cc1OCC ?
KB-V1 cytotox: inconclusive; KB-3-1 tox: inactive; PINK1 modulator: -1%

How did C/C(=N\NC(=O)c1ccn(C)n1)c1ccc(NC(=O)C2CCC2)cc1 do in these assays?
SW480 rereplic: 2%; KB-V1 cytotox: inactive; MCF10A rereplic: -17%; TSG101-PTAP inh: -6%; KB-3-1 tox: inconclusive; PINK1 modulator: 0%

Results for Cn1c(=O)c2c(-c3ccccc3Br)n(C(C)(C)C)cc2n(C)c1=O ?
KB-V1 cytotox: inactive; KB-3-1 tox: inactive; PINK1 modulator: 0%

What do the screens show for `CCC(C)(C)n1nnnc1C(c1ccc(C)cc1)N(Cc1ccco1)Cc1cccs1` (stereo not drawn)?
SW480 rereplic: 11%[9.22 µM]; KB-V1 cytotox: 11µM*; MCF10A rereplic: inconclusive; TSG101-PTAP inh: -1%; KB-3-1 tox: inconclusive; PINK1 modulator: 3%

How did Cc1cc2c3c([nH]c2cc1S(=O)(=O)N1CCC2(CC1)OCCO2)CC(C)(C)CC3=O do in these assays?
SW480 rereplic: inconclusive; KB-V1 cytotox: inactive; MCF10A rereplic: 23µM*; TSG101-PTAP inh: -4%; KB-3-1 tox: inactive; PINK1 modulator: 1%

Results for Cc1cc(=O)n(C)c(=O)n1CCCCOc1cccc([N+](=O)[O-])c1 ?
SW480 rereplic: -3%; KB-V1 cytotox: inactive; MCF10A rereplic: -3%; TSG101-PTAP inh: 3%; KB-3-1 tox: inactive; PINK1 modulator: -3%

Results for COc1ccc(-c2ccc(C(=O)N3CCc4c(cnc(C)c4CNS(=O)(=O)N(C)C)C3)o2)cc1 ?
PINK1 modulator: 0%

Results for COc1cc(O)c(CC=C(C)C)c(O)c1C(=O)CCc1ccc(O)cc1 ?
SW480 rereplic: inconclusive; KB-V1 cytotox: inactive; MCF10A rereplic: 6.5µM*; TSG101-PTAP inh: -2%; KB-3-1 tox: inactive; PINK1 modulator: 26%

How did COC(=O)c1ccc(NC(=O)C(=O)N2CCN(C(=S)Nc3ccc(OC)cc3)CC2)cc1 do in these assays?
SW480 rereplic: 16%; KB-V1 cytotox: 21µM*; MCF10A rereplic: -2%; TSG101-PTAP inh: 0%; KB-3-1 tox: inactive; PINK1 modulator: -3%

Results for CCN(CC)S(=O)(=O)c1ccc2c(c1)c(=O)c(C(=O)NCc1ccccc1)cn2C ?
KB-V1 cytotox: inactive; KB-3-1 tox: inactive; PINK1 modulator: 1%

Results for COC(=O)c1ccc(COc2ccccc2/C=C(\C#N)C(=O)Nc2ccc(C)cc2)cc1 ?
SW480 rereplic: 16%; KB-V1 cytotox: inactive; MCF10A rereplic: inconclusive; TSG101-PTAP inh: -6%; KB-3-1 tox: inactive; PINK1 modulator: inconclusive

Results for Cc1nc(NS(=O)(=O)c2ccc(Cl)s2)c2c3c(sc2n1)CCCC3 ?
SW480 rereplic: -11%; KB-V1 cytotox: 12µM*; MCF10A rereplic: inconclusive; TSG101-PTAP inh: -1%; KB-3-1 tox: inconclusive; PINK1 modulator: 8%

How did Cc1nn(Cc2ccccc2Cl)c2sc(C(=O)OC3CCCC3=O)cc12 (stereo not drawn) do in these assays?
SW480 rereplic: -4%; KB-V1 cytotox: 6.5µM*; MCF10A rereplic: 1%; TSG101-PTAP inh: -7%; KB-3-1 tox: inactive; PINK1 modulator: -6%[38.3 µM]

Results for O=C(/C=C/c1ccccn1)c1cc(Cl)cc(Cl)c1O ?
SW480 rereplic: 16µM*; KB-V1 cytotox: inconclusive; MCF10A rereplic: 21µM*; TSG101-PTAP inh: 0%; KB-3-1 tox: inconclusive; PINK1 modulator: 1%

What do the screens show for `COc1ccc(C(CNC(=O)c2cccc([N+](=O)[O-])c2)N2CCOCC2)cc1` (stereo not drawn)?
PINK1 modulator: 0%

What do the screens show for `COc1ccc(-n2c3c(c(=O)[nH]c2=O)C(NC(=O)c2ccccc2Cl)(C(F)(F)F)C(=O)N3)cc1` (stereo not drawn)?
KB-V1 cytotox: inactive; KB-3-1 tox: inactive; PINK1 modulator: 0%

Results for COc1cc(C#N)ccc1OCC(=O)Nc1cccc(S(=O)(=O)N2CCCC2)c1 ?
SW480 rereplic: -5%; KB-V1 cytotox: 16µM*; MCF10A rereplic: 6%; TSG101-PTAP inh: -7%; KB-3-1 tox: inactive; PINK1 modulator: 0%

What do the screens show for `CC(C)CC(=O)Nc1cc2nn(-c3ccccc3)nc2cc1Cl`?
SW480 rereplic: 6%; KB-V1 cytotox: inactive; MCF10A rereplic: 7%; TSG101-PTAP inh: 0%; KB-3-1 tox: inactive; PINK1 modulator: -4%

Results for CCOc1ccc(CCNC(=O)Cn2ccc3cc(S(=O)(=O)N4CCCCC4)ccc32)cc1 ?
KB-V1 cytotox: inactive; KB-3-1 tox: inactive; PINK1 modulator: 3%

How did CCN(CC)c1ccc(C(=C2C=CC(=[N+](CC)CC)C=C2)c2ccccc2)cc1 do in these assays?
SW480 rereplic: inconclusive; KB-V1 cytotox: inconclusive; MCF10A rereplic: inconclusive; TSG101-PTAP inh: -2%; KB-3-1 tox: 0.026µM*; PINK1 modulator: -1%

Bioassay records as filed in PubChem BioAssay.
